Consider 17 compounds from ChEMBL document CHEMBL1961873, “Compounds: GSK PKIS; Assays: Nanosyn kinase panel” (2012).

For assay [1], the target named is Serine/threonine-protein kinase 26 (Homo sapiens) (UniProt Q9P289). The note with it: at 1 µM.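 Note: mean inhibition of MST4 kinase activity, reported from the GSK PKIS inhibitor-set screening panel.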
Assay [2] concerns the target Serine/threonine-protein kinase PAK 1 (Homo sapiens) (UniProt Q13153). To be noted: at 0.1 µM.
For assay [3] the target is unchanged. To be noted: at 1 µM.
In assay [4] the target is Serine/threonine-protein kinase PAK 2 (Homo sapiens) (UniProt Q13177). To be noted: at 0.1 µM.
Chain of Serine/threonine-protein kinase PAK 2 (Homo sapiens) (Q13177 whole entry): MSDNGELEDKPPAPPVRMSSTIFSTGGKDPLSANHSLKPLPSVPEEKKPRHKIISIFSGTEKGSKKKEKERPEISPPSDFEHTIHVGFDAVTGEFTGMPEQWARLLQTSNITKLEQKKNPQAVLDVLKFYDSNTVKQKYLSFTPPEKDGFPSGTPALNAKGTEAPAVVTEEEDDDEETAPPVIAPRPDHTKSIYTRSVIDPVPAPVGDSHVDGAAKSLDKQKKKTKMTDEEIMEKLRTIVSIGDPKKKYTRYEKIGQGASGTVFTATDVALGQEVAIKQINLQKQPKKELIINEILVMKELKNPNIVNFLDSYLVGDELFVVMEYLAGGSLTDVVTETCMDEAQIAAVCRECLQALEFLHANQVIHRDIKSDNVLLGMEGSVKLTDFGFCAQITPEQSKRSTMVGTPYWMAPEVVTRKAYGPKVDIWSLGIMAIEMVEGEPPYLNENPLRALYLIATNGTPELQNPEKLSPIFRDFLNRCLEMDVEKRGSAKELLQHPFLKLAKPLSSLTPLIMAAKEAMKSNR
Assay [5] shares this target. The note with it: at 1 µM.
For assay [6], the target named is Serine/threonine-protein kinase PAK 3 (Homo sapiens) (UniProt O75914). To be noted: at 0.1 µM.
Chain of Serine/threonine-protein kinase PAK 3 (Homo sapiens) (O75914 whole entry, looked up): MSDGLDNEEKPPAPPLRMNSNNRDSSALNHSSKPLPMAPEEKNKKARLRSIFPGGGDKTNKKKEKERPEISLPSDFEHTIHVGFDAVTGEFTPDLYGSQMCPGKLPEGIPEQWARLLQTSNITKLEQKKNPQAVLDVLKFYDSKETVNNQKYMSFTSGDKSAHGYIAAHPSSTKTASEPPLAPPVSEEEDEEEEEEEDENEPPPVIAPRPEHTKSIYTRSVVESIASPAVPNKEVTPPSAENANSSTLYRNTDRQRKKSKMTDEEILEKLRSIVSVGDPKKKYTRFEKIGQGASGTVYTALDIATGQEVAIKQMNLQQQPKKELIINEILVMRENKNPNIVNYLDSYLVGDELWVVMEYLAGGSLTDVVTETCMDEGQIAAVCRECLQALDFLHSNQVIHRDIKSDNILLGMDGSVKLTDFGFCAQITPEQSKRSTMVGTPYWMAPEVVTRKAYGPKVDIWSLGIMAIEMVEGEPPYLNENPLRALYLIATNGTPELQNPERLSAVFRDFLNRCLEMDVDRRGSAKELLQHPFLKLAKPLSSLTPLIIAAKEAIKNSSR
The target is the same in assay [7]. To be noted: at 1 µM.
The target in assay [8] is Serine/threonine-protein kinase PAK 5 (Homo sapiens) (UniProt Q9P286). To be noted: at 0.1 µM.
Chain of Serine/threonine-protein kinase PAK 5 (Homo sapiens) (Q9P286 whole entry, looked up): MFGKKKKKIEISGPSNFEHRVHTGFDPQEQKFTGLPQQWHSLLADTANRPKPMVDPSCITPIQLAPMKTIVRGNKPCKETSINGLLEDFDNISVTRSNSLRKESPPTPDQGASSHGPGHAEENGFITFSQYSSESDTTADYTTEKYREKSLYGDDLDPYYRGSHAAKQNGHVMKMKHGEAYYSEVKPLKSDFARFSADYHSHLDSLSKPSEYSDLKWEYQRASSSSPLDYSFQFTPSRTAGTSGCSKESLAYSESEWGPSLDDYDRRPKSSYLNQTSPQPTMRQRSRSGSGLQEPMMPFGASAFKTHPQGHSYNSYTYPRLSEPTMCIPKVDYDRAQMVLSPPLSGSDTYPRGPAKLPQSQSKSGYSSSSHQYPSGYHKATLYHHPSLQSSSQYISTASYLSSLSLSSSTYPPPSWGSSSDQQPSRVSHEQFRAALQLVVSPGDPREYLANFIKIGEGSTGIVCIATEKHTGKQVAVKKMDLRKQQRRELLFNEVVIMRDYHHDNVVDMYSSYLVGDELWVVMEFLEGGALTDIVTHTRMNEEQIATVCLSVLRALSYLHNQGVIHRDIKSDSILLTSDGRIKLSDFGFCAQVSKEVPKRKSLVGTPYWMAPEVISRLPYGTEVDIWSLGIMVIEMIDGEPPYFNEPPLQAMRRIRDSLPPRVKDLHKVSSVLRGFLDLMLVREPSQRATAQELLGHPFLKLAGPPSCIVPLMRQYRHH
The target is the same in assay [9]. The note with it: at 1 µM.
Assay [10] addresses Serine/threonine-protein kinase PAK 6 (Homo sapiens) (UniProt Q9NQU5). The note with it: at 0.1 µM.

Chain of Serine/threonine-protein kinase PAK 1 (Homo sapiens) (Q13153 whole entry): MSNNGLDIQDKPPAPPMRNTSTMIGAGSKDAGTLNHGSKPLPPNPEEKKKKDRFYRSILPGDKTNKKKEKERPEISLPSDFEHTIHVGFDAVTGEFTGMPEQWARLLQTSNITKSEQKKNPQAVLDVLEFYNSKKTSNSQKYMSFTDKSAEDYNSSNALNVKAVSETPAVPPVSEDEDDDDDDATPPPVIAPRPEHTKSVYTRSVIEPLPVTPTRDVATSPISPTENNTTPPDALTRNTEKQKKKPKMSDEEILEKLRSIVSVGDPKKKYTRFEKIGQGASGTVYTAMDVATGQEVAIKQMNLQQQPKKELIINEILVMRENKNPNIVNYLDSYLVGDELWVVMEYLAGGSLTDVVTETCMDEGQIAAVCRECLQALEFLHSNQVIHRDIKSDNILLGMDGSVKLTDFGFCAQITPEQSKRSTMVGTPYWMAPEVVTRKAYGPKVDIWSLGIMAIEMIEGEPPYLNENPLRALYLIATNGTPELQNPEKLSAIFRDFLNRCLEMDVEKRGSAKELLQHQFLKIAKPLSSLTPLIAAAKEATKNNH
Chain of Serine/threonine-protein kinase PAK 6 (Homo sapiens) (Q9NQU5 whole entry, looked up): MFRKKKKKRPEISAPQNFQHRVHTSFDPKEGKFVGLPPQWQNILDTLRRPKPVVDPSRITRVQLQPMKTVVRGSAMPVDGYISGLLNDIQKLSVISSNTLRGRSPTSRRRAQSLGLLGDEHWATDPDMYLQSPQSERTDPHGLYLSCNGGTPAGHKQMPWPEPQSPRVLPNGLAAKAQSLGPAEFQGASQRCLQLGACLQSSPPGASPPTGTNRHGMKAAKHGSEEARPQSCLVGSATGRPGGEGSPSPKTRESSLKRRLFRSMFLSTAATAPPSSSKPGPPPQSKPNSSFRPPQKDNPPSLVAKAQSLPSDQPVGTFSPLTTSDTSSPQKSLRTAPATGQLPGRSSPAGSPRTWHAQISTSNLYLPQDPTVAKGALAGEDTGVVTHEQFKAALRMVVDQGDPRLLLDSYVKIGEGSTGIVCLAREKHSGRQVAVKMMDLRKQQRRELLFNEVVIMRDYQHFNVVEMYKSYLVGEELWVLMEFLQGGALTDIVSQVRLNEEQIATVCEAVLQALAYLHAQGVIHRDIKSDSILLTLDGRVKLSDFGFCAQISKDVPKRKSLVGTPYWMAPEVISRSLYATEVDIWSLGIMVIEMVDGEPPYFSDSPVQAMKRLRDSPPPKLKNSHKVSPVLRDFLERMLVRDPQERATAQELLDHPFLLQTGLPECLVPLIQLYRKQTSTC
Chain of Serine/threonine-protein kinase 26 (Homo sapiens) (Q9P289 2-416 limits assumed): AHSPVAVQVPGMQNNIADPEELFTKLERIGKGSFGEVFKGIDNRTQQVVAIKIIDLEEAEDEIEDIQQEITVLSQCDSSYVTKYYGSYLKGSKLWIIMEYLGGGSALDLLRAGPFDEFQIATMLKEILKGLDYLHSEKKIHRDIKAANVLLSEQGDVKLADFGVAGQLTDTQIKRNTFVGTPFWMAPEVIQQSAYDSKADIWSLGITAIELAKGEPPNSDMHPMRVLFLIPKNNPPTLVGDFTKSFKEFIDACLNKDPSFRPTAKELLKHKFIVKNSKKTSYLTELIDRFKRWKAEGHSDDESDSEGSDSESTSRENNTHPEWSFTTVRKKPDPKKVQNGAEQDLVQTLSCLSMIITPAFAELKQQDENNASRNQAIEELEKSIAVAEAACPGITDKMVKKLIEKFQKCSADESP

Take `Nc1nccc(-c2c(-c3ccc(F)cc3)ncn2C2CCC(O)CC2)n1` (configuration not stated): the inhibition (usually the drop in the measured response relative to a control, in per cent) in [1] was 4.04%; in assay [2], -2.38%; in [3], -3.74%; in assay [4] it was -0.84%; in [5] it was -0.18%; in assay [6], -3.15%. Also, the inhibition in assay [7] is -3.59%; in [8], -2.46%; in assay [9] it was 0.21%; in assay [10] it was 4.1%.
Take `Fc1ccc(-c2ncn(C3CCNCC3)c2-c2ccnc(Oc3ccc(Oc4ccccc4)cc3)n2)cc1`: the inhibition in assay [1] worked out at 2.78%; in assay [2], 6.63%; in assay [3], 8.97%; in [4], 2.19%; in assay [5], 3.52%; in assay [6] it was 4.8%. In addition, the inhibition in [7] is 8.51%; in assay [8], 5.41%; in assay [9], 6.5%; in [10], -6.7%.
`COc1cc(Nc2ncc3c(C)nc(-c4cccc(Oc5ccccc5)c4)n3n2)cc(OC)c1OC`: the inhibition in assay [1] was -2.15%; in assay [2] it was 4.4%; in [3], 3.74%; in assay [4], 1.49%; in assay [5] it was 1.12%; in assay [6] it was 2.09%. Moreover, the inhibition in assay [7] was 4.11%; in assay [8], 1.86%; in [9], 4.51%; in assay [10] it was -2.06%.
Regarding `CCc1ccc(Oc2nccc(-c3c(-c4ccc(F)cc4)ncn3C3CCNCC3)n2)cc1`, the inhibition in [1] was found to be 2.83%; in [2], 4.48%; in [3], 10.2%; in assay [4], 1.26%; in assay [5], 2.44%; in assay [6], 4.22%. Moreover, the inhibition was 5.69% in assay [7], 6.56% in [8], 9.57% in [9] and -5.49% in [10].
Take `NS(=O)(=O)c1ccc(N/N=C2\C(=O)Nc3ccc(C(=O)NCCCn4ccnc4)cc32)cc1`: the inhibition stood at 6.6% in assay [1]; 4.13% in [2]; 11.5% in assay [3]; 0.82% in assay [4]; 2.78% in [5]; 4.22% in assay [6]. For the same compound, the inhibition in [7] was 5.04%; in [9], -1.29%; in assay [10] it was -2.98%.
Consider `CN(C)CCOc1ccc(-c2cc(-c3ccc4c(c3)CCC4=NO)c(-c3ccncc3)o2)cc1`, for which the inhibition in [1] was 3.69%; in [2], -4.98%; in assay [3], -1.45%; in assay [4], -1.68%; in assay [5], -2.82%; in assay [6], -1.69%. In addition, the inhibition is -1.63% in [7], -8.32% in [8], -0.63% in assay [9] and 1.99% in assay [10].
Take `COc1cc2ncn(-c3cc(OCc4ccccc4C(F)(F)F)c(C(C)=O)s3)c2cc1OC`: the inhibition in assay [1] is -1.77%; in assay [2], 5.43%; in assay [3], 4.68%; in assay [4], 0.85%; in assay [5], 1.29%; in assay [6] it was 4.94%. Moreover, the inhibition in [7] was 2.41%; in assay [8] it was -1.43%; in assay [9], 0.17%; in [10] it was -1.14%.
As to `C[C@@H](Oc1cc(-n2cnc3ccc(OC4CCN(C)CC4)cc32)sc1C(N)=O)c1ccccc1Cl`, the inhibition in assay [2] was 5.45%; in [3], 7.26%; in assay [4] it was 1.74%; in assay [5], 2.5%; in [6] it was 5.07%; in [7] it was 10.3%. For the same compound, the inhibition in assay [8] stood at 4.34%; in assay [9], 5.61%.
As to `C/C(Nc1ccc(S(N)(=O)=O)cc1)=C1/C(=O)Nc2ccccc21`, the inhibition in assay [1] was 15.6%; in [2] it was -3.4%; in assay [3], 2.37%; in assay [4], -1.56%; in assay [5] it was -1.06%; in [6], -1.9%. In addition, the inhibition in assay [7] was -1.11%; in [8], -6.43%; in [9], 2.88%; in assay [10], -4.08%.
As to `CN(C)CCCNc1nccc(-c2c(-c3ccc(F)cc3)nn3cc(C(F)(F)F)ccc23)n1`, the inhibition in assay [1] is 0.55%; in assay [2] it was -1.51%; in assay [3], -0.15%; in assay [4], 1.45%; in assay [5], 1.67%; in [6], 1.76%. Moreover, the inhibition is 2.77% in assay [7], 0.97% in assay [8], 1.58% in [9] and 2.33% in assay [10].
Consider `O=C(NCC1CC1)c1ccc(-c2cccc(C(=O)NC3CC3)c2)cc1`, for which the inhibition in [1] was -6.13%; in assay [2], 1.6%; in [3], 3.71%; in [4] it was 2.76%; in assay [5], 1.58%; in assay [6] it was 2.9%. Besides, the inhibition is 2.97% in assay [7], 9.42% in assay [8], 6.07% in assay [9] and -1.35% in assay [10].
Turning to `O=C1Nc2ccccc2/C1=C/Nc1ccc(-n2cncn2)cc1`, the inhibition in assay [1] amounted to 5.15%; in assay [2], 6.65%; in assay [3] it was 8.31%; in assay [4] it was 1.82%; in assay [5], 2.17%; in assay [6], 5.31%. For the same compound, the inhibition was 5.49% in assay [7], -2.52% in assay [9] and -0.09% in [10].
For `COc1cc2ncn(-c3cc(OCc4cccs4)c(C(N)=O)s3)c2cc1OC`, the inhibition in [1] turned out to be 0.69%; in [2] it was 5.82%; in assay [3], 5.75%; in assay [4], 0.62%; in assay [5], 0.03%; in assay [6] it was 2%. Also, the inhibition came to 4.56% in assay [7], 8.19% in [8], 8.5% in assay [9] and 6.2% in [10].
`CCc1nccc2c1nc(-c1nonc1N)n2CC`: the inhibition was -1.83% in [1]; 3.29% in assay [2]; 3.71% in assay [3]; 0.74% in [4]; 1.13% in assay [5]; 0.51% in assay [6]. In addition, the inhibition in assay [7] came to 1.09%; in assay [10], 3.51%.
As for `Fc1ccc(-c2ncn(CCCN3CCOCC3)c2-c2ccncc2)cc1`, the inhibition in assay [1] is 0.15%; in [2] it was 2.56%; in assay [3], 3.02%; in [4], -0.59%; in assay [5], -0.77%; in assay [6], 0.6%. The values for the inhibition in assay [7] and in assay [10] were 0.53% and -0.97%, respectively.
As to `CCC(=O)Nc1ccc(C)c(-c2ccc(C(=O)NCC3CC3)cc2)c1`, the inhibition in [1] was -3.71%; in assay [2] it was 3.98%; in assay [3], 9.02%; in assay [4] it was 0.42%; in assay [5] it was 0.8%; in [6], 2.56%. For the same compound, the inhibition in assay [7] was 3.37%; in assay [8], -0.07%; in assay [9], -2.96%; in assay [10], -8.71%.
Regarding `CCS(=O)(=O)c1ccc(OC)c(Nc2ncc(-c3ccccc3Cl)o2)c1`, the inhibition was 1.46% in [1]; -0.73% in [2]; -1.58% in assay [3]; 1.78% in [4]; 0.49% in [5]; -0.53% in assay [6]. For the same compound, the inhibition in [7] was 0.98%; in [8], 3.82%; in assay [9], 17.3%; in assay [10], -6.91%.
